Source: the supplement of paper PMC11732987, “Enantioselective OTUD7B fragment discovery through chemoproteomics screening and high-throughput optimisation” (Communications Chemistry, 2025)

What was measured:
Test in all cases: log2 ratio of Biotin-Ahx-Ub-VS probe labelling (fragment/DMSO); higher = less target engagement (more negative = stronger competition), active = hit call of the paper (q ≤ 0.05, log2 ratio ≤ -1)
Settings in all cases: compound concentration: 200 uM; treatment time: 3 h
USP19 = biological target: T1, USP19 (UniProt O94966)
T1 sequence (whole entry): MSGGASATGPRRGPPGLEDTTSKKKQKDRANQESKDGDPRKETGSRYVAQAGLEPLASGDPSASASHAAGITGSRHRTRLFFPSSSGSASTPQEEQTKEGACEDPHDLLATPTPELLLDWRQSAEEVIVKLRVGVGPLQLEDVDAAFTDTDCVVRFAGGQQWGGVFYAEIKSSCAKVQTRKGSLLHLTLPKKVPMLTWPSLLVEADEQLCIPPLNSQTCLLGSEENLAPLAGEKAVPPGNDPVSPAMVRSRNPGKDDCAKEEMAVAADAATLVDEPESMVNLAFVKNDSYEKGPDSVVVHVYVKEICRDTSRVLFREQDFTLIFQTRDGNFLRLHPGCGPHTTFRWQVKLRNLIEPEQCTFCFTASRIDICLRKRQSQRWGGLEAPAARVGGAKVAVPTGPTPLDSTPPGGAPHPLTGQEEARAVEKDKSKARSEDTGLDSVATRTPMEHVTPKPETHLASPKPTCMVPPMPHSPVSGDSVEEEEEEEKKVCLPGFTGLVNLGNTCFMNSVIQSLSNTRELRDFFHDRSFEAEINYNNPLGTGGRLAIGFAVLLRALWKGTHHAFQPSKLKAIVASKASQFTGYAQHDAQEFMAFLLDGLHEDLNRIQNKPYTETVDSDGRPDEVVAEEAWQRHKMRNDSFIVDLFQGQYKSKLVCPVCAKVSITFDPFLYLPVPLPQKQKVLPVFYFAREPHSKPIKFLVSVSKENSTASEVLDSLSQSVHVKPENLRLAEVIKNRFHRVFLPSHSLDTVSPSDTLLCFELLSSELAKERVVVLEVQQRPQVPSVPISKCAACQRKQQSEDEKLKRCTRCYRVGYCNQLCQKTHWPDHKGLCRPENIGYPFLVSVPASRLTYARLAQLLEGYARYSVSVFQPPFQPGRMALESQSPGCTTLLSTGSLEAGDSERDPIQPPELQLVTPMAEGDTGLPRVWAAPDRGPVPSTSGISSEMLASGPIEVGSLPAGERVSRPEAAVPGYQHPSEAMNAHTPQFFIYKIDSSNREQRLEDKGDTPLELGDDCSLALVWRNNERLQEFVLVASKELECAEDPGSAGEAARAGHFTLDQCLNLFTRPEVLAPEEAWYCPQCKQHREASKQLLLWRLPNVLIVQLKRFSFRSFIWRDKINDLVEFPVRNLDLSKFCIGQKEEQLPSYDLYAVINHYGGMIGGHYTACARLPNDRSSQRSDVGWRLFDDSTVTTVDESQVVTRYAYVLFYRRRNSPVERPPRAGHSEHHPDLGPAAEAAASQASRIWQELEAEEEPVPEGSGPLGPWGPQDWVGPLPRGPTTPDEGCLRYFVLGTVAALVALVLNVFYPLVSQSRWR
Method in brief: (§1)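 The table lists average log2 ratios of fragment over vehicle, from an unpaired t-test on global-median-normalised Spectronaut label-free quantities. Proteins with ≥2 unique peptides were used. Samples were HEK293T lysate (495 µg) treated in triplicate with fragment at 200 µM or vehicle for 3 h, then with Biotin-Ahx-Ub-VS (0.5 µM final) for 1 h, with labelled DUBs NeutrAvidin-enriched and run by diaPASEF LC-MS/MS.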

USP22 = biological target: T2, USP22 (UniProt Q9UPT9)
T2 sequence (whole entry): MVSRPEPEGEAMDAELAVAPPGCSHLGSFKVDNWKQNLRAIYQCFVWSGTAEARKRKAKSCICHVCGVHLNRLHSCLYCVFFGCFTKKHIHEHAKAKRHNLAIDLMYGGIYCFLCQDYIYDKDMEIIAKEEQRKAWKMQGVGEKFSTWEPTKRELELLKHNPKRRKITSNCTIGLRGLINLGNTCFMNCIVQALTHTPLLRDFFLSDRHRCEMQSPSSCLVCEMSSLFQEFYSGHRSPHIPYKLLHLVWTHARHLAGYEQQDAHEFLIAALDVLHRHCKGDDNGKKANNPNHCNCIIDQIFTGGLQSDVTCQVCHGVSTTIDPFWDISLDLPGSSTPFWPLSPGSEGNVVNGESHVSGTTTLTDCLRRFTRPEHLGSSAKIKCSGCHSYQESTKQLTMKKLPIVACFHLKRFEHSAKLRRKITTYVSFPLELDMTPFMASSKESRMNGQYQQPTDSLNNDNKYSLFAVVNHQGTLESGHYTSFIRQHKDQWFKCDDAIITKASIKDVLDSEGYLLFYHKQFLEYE
Method in brief: as §1

USP24 = USP24 (UniProt Q9UPU5)
Sequence of USP24 (Q9UPU5 whole entry): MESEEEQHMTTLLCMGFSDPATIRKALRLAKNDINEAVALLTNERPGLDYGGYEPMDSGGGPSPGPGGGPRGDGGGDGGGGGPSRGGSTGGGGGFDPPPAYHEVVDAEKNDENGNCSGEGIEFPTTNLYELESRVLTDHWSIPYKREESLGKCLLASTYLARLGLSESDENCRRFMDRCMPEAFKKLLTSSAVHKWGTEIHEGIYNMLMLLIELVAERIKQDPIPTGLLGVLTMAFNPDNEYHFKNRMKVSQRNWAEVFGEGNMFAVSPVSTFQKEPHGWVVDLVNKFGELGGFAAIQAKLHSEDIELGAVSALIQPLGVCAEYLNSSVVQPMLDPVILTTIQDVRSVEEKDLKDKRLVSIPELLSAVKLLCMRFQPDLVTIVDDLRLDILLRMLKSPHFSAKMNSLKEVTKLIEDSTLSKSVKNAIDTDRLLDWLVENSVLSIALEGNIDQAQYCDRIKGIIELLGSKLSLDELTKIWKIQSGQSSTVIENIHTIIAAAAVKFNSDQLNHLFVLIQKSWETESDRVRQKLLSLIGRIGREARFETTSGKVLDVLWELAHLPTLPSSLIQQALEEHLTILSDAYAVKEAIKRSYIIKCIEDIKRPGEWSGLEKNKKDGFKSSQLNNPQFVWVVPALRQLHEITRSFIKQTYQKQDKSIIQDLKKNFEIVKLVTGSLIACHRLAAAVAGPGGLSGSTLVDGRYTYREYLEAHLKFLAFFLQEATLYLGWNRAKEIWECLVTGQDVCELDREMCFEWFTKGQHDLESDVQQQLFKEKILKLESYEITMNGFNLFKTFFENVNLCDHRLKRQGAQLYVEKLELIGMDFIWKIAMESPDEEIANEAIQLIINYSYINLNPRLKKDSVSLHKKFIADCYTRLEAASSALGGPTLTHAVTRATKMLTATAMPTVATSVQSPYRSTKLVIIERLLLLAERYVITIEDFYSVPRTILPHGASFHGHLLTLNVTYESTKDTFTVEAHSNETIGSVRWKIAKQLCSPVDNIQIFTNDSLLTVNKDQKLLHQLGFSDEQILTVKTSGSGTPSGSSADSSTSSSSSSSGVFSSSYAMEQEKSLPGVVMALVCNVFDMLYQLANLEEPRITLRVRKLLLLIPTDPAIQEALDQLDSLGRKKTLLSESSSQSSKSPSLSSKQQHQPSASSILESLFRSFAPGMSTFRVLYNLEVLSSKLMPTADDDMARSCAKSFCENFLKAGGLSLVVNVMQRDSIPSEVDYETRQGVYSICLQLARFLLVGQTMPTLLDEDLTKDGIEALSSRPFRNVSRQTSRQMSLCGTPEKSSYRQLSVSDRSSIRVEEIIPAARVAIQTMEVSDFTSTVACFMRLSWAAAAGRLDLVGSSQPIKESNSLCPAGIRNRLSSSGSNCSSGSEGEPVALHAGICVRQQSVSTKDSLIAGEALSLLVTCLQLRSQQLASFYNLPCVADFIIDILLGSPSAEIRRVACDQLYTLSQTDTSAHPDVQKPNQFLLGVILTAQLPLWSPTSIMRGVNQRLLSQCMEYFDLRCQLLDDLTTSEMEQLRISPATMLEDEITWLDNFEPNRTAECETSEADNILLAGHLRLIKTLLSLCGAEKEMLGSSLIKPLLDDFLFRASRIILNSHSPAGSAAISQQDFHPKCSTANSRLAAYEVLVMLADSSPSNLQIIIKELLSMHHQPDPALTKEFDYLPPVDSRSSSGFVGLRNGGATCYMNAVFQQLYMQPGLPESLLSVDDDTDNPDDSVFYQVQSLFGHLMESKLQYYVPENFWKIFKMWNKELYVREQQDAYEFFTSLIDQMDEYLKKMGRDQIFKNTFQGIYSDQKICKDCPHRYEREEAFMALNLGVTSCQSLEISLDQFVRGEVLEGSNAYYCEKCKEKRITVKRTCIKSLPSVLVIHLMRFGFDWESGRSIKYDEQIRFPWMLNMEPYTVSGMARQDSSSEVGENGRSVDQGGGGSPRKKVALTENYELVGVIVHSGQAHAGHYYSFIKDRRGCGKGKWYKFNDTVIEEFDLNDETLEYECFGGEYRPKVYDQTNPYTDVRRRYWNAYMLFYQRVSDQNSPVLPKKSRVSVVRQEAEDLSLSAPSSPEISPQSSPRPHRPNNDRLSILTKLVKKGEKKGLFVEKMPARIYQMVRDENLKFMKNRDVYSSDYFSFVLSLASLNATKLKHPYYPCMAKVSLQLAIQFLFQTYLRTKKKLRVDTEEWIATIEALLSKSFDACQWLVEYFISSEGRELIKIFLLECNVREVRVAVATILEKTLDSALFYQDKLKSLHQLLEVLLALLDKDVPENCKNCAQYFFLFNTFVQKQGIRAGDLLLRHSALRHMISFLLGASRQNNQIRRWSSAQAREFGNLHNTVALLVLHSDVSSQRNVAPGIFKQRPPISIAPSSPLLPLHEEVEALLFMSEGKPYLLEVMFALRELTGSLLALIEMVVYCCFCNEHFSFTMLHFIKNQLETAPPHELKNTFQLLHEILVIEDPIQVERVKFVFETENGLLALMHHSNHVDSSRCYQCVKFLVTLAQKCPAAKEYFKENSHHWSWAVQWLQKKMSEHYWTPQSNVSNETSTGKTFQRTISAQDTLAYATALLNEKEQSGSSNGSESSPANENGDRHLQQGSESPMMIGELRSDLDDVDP
Method in brief: as §1

USP25 = biological target: T3, USP25 (UniProt Q9UHP3)
T3 sequence (whole entry): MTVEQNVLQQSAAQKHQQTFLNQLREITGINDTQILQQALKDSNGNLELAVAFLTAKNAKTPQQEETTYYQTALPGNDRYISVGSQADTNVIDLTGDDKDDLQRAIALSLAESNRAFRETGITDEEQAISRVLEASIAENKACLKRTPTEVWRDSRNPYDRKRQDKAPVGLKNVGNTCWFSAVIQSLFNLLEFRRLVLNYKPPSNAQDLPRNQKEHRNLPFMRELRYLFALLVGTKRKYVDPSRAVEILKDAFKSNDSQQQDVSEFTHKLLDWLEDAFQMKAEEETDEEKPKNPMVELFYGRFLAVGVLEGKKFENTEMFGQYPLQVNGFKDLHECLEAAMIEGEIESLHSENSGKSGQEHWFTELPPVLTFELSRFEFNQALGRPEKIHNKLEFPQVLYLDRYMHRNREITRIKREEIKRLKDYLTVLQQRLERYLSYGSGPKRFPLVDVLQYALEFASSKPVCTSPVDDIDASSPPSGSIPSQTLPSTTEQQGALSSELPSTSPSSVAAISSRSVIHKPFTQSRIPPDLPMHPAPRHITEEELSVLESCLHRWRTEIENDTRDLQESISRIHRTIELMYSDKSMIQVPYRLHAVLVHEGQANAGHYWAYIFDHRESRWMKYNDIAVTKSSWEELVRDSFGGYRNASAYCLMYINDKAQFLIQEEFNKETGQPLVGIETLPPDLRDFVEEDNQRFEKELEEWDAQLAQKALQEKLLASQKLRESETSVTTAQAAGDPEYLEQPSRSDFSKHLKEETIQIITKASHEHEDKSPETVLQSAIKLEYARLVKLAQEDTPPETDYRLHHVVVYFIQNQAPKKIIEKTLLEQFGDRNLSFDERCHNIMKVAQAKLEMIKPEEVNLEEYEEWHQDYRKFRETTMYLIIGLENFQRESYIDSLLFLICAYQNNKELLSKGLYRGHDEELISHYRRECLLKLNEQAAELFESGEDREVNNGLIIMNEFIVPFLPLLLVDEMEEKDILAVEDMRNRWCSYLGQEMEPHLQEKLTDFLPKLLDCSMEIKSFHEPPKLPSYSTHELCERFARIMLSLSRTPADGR
Method in brief: as §1

USP28 = biological target: T4, USP28 (UniProt Q96RU2)
T4 sequence (whole entry): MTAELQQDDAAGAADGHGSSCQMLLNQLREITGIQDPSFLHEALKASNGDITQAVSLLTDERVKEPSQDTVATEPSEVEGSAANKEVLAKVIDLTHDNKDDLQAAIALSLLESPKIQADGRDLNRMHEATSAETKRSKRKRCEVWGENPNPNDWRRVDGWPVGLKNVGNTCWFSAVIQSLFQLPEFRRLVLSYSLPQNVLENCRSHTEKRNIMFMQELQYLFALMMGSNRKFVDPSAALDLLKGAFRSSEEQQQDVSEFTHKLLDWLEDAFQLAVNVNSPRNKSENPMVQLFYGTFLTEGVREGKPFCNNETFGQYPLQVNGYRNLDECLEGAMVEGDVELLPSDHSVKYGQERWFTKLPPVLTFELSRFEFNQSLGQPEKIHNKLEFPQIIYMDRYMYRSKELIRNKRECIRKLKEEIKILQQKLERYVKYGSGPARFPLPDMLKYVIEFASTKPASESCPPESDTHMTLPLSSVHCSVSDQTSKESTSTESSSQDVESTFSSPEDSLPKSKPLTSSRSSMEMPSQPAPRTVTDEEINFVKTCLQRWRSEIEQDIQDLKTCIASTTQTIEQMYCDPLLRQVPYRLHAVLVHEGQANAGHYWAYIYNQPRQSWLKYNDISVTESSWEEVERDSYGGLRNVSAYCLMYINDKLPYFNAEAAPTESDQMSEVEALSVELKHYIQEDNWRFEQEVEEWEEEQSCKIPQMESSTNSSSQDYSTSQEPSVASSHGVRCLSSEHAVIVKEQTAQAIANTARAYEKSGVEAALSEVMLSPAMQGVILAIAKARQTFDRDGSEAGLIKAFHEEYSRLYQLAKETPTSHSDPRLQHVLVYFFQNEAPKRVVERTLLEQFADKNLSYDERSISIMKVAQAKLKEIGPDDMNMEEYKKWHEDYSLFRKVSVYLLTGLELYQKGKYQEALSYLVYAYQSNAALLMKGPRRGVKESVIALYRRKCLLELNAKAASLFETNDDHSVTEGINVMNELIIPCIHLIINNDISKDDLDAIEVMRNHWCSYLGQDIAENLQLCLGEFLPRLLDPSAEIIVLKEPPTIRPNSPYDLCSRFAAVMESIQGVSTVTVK
Method in brief: as §1

Measured: log2 ratio of Biotin-Ahx-Ub-VS probe labelling

O=C(CCl)N(C1=CCCCC1)C1CC1
inactive: USP19 -0.0989 | USP22 -0.481 | USP24 -0.573 | USP25 -0.226 | USP28 -0.185
